Here are results for 99 compounds from PubChem BioAssay AID431 (Sanford-Burnham Center for Chemical Genomics, 2006).

In all, about 63,000 compounds went through this assay and about 1,100 (1.7%) were called active.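 Rule for the calls: active = compounds whose percent cytotoxicity in the single-dose primary screen, scaled between solvent and toxic-drug controls, exceeds 50; inactive = the rest.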 This excerpt belongs to a sample that is enriched for actives. Measured potencies and affinities stand elsewhere.

The nature of the test: cytotoxicity in KRAS-transformed pancreatic duct cells, primary screen, cell-based, fluorescence, HTS (AID 431).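 Note: 0% = DMSO solvent wells and 100% = doxorubicin-treated wells.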 The conditions noted are these: HPDE-C7K KRASV12 cells, Alamar Blue viability, 48 h; at 10 µM; active compounds read high. For orientation: The colour change of resazurin is a common sign of viable cells or microbes.
Consider `CCCCn1nnnc1NCc1cccc(OC)c1OC`, for which the cytotoxicity is 12.8% (inactive).

In the case of `O=C(Nc1cccc(-c2nnc(-c3ccccc3)o2)c1)c1ccco1`, the cytotoxicity is 3.5% (inactive).

Take `N#Cc1nc(-c2ccc(OCc3ccccc3)cc2)oc1NCc1cccnc1`: the cytotoxicity was 12.7% (inactive).

With `CCN(CC)c1ccc(NC(=O)c2cc(OC)cc(OC)c2)c(C)c1`, the cytotoxicity is 59.9% (active).

As to `CCCCCCOC(=O)C(C#N)c1nc2ccccc2nc1N1CCCCC1` (centres undefined), the cytotoxicity was -16.1% (inactive).

`Nc1nc(NC(=O)c2cccnc2)nn1-c1ccccc1`: the cytotoxicity was 0.1% (inactive).

On to `CCOC(=O)C(C)Sc1nc(-c2cccs2)ccc1C#N` (centres undefined), for which the cytotoxicity is 59.5% (active).

`COc1ccc(C2N(c3ccc(F)cc3)C(=O)C3CCCN32)cc1` (centres undefined): the cytotoxicity was -2.8% (inactive).

As to `COc1ccc(CN2C(=O)NC3(CCCCCC3)C2=O)cc1F`, the cytotoxicity is -2.8% (inactive).

Turning to `Cc1cc(C)nc(SCc2ccc3nonc3c2)n1`, the cytotoxicity was -23.2% (inactive).

Regarding `Cc1cc(N2C3CCC2CC(O)(c2ccc(F)cc2)C3)nc(-c2ccccc2)n1` (centres undefined), the cytotoxicity is 76.5% (active).

On to `O=C(OCc1nc2ccccc2s1)c1cccc(S(=O)(=O)N2CCOCC2)c1`, for which the cytotoxicity was 4.7% (inactive).

On to `CC1(C)Cc2c(sc3nc(SCC(=O)NCc4ccco4)n(-c4ccccc4)c(=O)c23)CS1`, for which the cytotoxicity is -9.9% (inactive).

Regarding `COCCn1c(N)c(S(=O)(=O)c2cccs2)c2nc3ccccc3nc21`, the cytotoxicity was -1.6% (inactive).

`COc1ccccc1NC(=O)c1ccc(Cl)c(S(=O)(=O)N2CCOCC2)c1`: the cytotoxicity is -3.3% (inactive).

`CC(C)c1nnc(NC(=O)c2c(O)c3cccc4c3n(c2=O)CCC4)s1`: the cytotoxicity was 49.4% (inactive).

On to `Cc1cc(=S)n(-c2ccccc2)n1C`, for which the cytotoxicity is -7.8% (inactive).

For `CC1CC(=O)N(CC(=O)N2CCCC2)c2ccccc2S1` (centres undefined), the cytotoxicity is -21% (inactive).

Consider `Fc1ccc(-c2cc3nc(-c4ccccc4)cc(N4CCN(CCN5CCOCC5)CC4)n3n2)cc1`, for which the cytotoxicity was 44.9% (inactive).

Regarding `CC1(C)NC(=O)N(CC(O)COc2ccccc2C(=O)N2CCCCC2)C1=O` (centres undefined), the cytotoxicity is -30.9% (inactive).

Turning to `O=C(c1cc(Cl)ccc1Cl)N1CCN(c2ccccn2)CC1`, the cytotoxicity is 1.5% (inactive).

For `Nc1ncnc2c1ncn2[C@@H]1O[C@H](CO)[C@@H](O)[C@H]1O`, the cytotoxicity is -17.3% (inactive).

Turning to `O=C(Nc1nccs1)C1CCN(S(=O)(=O)c2cccnc2)CC1`, the cytotoxicity was -8.7% (inactive).

As to `COc1ccc(-c2nnc3n2N=C(c2ccccc2)CS3)cc1OC`, the cytotoxicity is -3% (inactive).

Turning to `CCOC(=O)C1=C(N)n2c(s/c(=C/c3ccco3)c2=O)=C(C(=O)OC)C1c1ccco1` (centres undefined), the cytotoxicity was 73.7% (active).

For `CSc1ccc(-c2nnn(Cc3ccccn3)n2)cc1`, the cytotoxicity was -1.2% (inactive).

Turning to `CCn1cc(C(=O)NCC2CCCO2)c(=O)c2cc(S(=O)(=O)N(C)C3CCCCC3)ccc21` (centres undefined), the cytotoxicity is 13.1% (inactive).

Turning to `Cn1c(SCC(=O)N2CCN(c3ccccc3)CC2)nnc1-c1cc2ccccc2o1`, the cytotoxicity was 10.4% (inactive).

Regarding `C=CCn1c(COc2ccccc2)nnc1SCC(=O)Nc1ccc(S(N)(=O)=O)cc1`, the cytotoxicity was -13.8% (inactive).

As to `Cc1ccc2[nH]c3c(c2c1)CCc1cn[nH]c1-3`, the cytotoxicity is 35.6% (inactive).

With `COc1ccc(CNC(=O)Cc2ccc(OC)c(S(=O)(=O)N3CCOCC3)c2)cc1`, the cytotoxicity is 3.6% (inactive).

`Oc1ccc(-c2nc(-c3ccc(O)c(O)c3)cs2)cc1`: the cytotoxicity is 79.5% (active).

`C=CCNc1nc(-c2sc(NC(=O)CC)nc2C)cs1`: the cytotoxicity was 31.5% (inactive).

In the case of `CC(C)C(=O)Nc1c2c(nc3ccccc13)N(C)CC2`, the cytotoxicity is -4% (inactive).

With `CN1CC2=Cc3ccccc3OC23Oc2ccccc2C=C3C1`, the cytotoxicity is 60.6% (active).

Regarding `CCC(C(=O)c1ccc(O)cc1)c1ccccc1` (centres undefined), the cytotoxicity was 18.5% (inactive).

On to `CC(C)(C)Nc1ncnc2c1cnn2-c1ccccc1`, for which the cytotoxicity was 17.2% (inactive).

As for `c1ccc(Cn2ncc3c(NCc4ccco4)ncnc32)cc1`, the cytotoxicity is 8.3% (inactive).

For `CCOC(=O)c1c(N)sc2c(OC)c(Br)ccc12`, the cytotoxicity is 58.8% (active).

As to `CCOc1ccc(NC(=O)c2cccc(-n3cnnn3)c2)cc1`, the cytotoxicity is -18% (inactive).

Turning to `COc1cccc(-c2nnc(NC(=O)c3ccc(S(=O)(=O)N4CC(C)OC(C)C4)cc3)o2)c1` (centres undefined), the cytotoxicity is -4.2% (inactive).

Take `COc1ccc(-c2nc3c(c(=O)n(C)c(=O)n3C)n2CC2CC(c3ccccc3)=NO2)cc1OC` (centres undefined): the cytotoxicity was 53.3% (active).

With `CCn1c(SCC(=O)Nc2ccc(S(=O)(=O)Nc3ccccn3)cc2)nnc1-c1ccncc1`, the cytotoxicity was -0.6% (inactive).

For the compound `COC(=O)c1ccccc1NC(=O)NCC1CCCO1` (centres undefined), the cytotoxicity was 8.4% (inactive).

As to `O=C1CC(N2CCN(c3ccc(S(=O)(=O)N4CCCC4)cc3)CC2)C(=O)N1c1ccc(F)cc1` (centres undefined), the cytotoxicity was -0.7% (inactive).

`Cc1ccc(-c2csc3ncnc(-n4nc(C)cc4N)c23)cc1`: the cytotoxicity was -8.1% (inactive).

For `COc1ccccc1-c1cc(C(=O)Nc2cccnc2)no1`, the cytotoxicity was 71.3% (active).

On to `CC(C)C1Cc2c(sc3c2c(=O)n(Cc2ccccc2)c2nncn32)CO1` (centres undefined), for which the cytotoxicity is 1.7% (inactive).

`CC(C)(C)NS(=O)(=O)c1ccc2nc(NC(=O)Cc3cccs3)sc2c1`: the cytotoxicity was 73.1% (active).

On to `Nc1nc2nonc2nc1N1CCCCC1`, for which the cytotoxicity is -2.7% (inactive).

For `COc1ccc(NC(=O)C2CC2)cc1-n1cnnn1`, the cytotoxicity is -12.2% (inactive).

On to `CCOC(=O)c1ccc(NC(=O)CN2CCN(c3ccccc3)CC2)cc1`, for which the cytotoxicity was -0.6% (inactive).

On to `COc1ccc(CCNC(=O)CCS(=O)(=O)c2cccc3nsnc23)cc1OC`, for which the cytotoxicity is -2.7% (inactive).

On to `COCCn1c(SCC(=O)Nc2nc(C)c(Cl)cc2Cl)nc2ccccc21`, for which the cytotoxicity is -6.8% (inactive).

`Cc1ccc(C2C3=C(CC(C)(C)CC3=O)NC3=C2C(=O)CC(C)(C)C3)o1`: the cytotoxicity is -0.9% (inactive).

As to `O=c1cc(-c2ccccc2)[nH]n1-c1nc2ccccc2s1`, the cytotoxicity is 79% (active).

For the compound `N#CC1=C(N)OC2=C(C(=O)CCC2)C1c1ccc(OC(=O)N2CCOCC2)cc1` (centres undefined), the cytotoxicity was -4.6% (inactive).

For `Nc1nc(-c2ccc3c(c2)OCCO3)cs1`, the cytotoxicity is -0.3% (inactive).

For `CCN(CC)C(=O)c1sc(NC(=O)Cc2cccs2)c(C#N)c1C`, the cytotoxicity is -10.4% (inactive).

Regarding `O=C(NCc1ccco1)c1cc2ccccc2o1`, the cytotoxicity was 7.8% (inactive).

On to `CC(=O)N1CCc2cc(C(=O)CN3CCN(c4cccc(Cl)c4)CC3)ccc21`, for which the cytotoxicity is -4% (inactive).

Take `Cc1cccc(CN2CCN(C(c3ccccc3)c3ccc(Cl)cc3)CC2)c1` (centres undefined): the cytotoxicity was 85.4% (active).

As to `CC(C)(C)NC(=O)c1ccc(COc2ccccc2Br)o1`, the cytotoxicity was -20.3% (inactive).

In the case of `CCOc1ccccc1C(=O)N1CCN(c2cccc(Cl)c2)CC1`, the cytotoxicity was 65.8% (active).

Take `O=C1c2ccccc2-c2nccnc21`: the cytotoxicity was -3.8% (inactive).

With `O=S1(=O)C=C(SCCN2CCCCC2)c2ccccc21`, the cytotoxicity is 6.2% (inactive).

For `O=S(=O)(Nc1ccc2c(c1)OCCO2)c1ccc2oc3ccccc3c2c1`, the cytotoxicity was 73% (active).

Consider `CCCCCC/C(=N/O)c1ccccn1`, for which the cytotoxicity was 51.6% (active).

As for `COc1cccc(N2CCN(C(=O)CCn3c(=S)[nH]c4cc5c(cc4c3=O)OCO5)CC2)c1`, the cytotoxicity is -4.3% (inactive).

With `COc1ccc(C(C(=O)OC(C)CN(C)C)c2ccccc2)cc1` (centres undefined), the cytotoxicity is -8.5% (inactive).

In the case of `O=C(CN(Cc1ccco1)S(=O)(=O)c1cccs1)Nc1ccccc1C(F)(F)F`, the cytotoxicity was -23.6% (inactive).

For the compound `O=C(CCN1CCCC1Cc1ccccc1)c1ccc2c(c1)OCCO2` (centres undefined), the cytotoxicity was -15.3% (inactive).

For `CCOc1ccc(OCC)c(NC(=O)CN(c2ccc(C)cc2)S(=O)(=O)c2c(C)noc2C)c1`, the cytotoxicity is -6.3% (inactive).

With `COc1cc(-c2ccccc2)nc(N)n1`, the cytotoxicity is 7.6% (inactive).

Regarding `Cc1cccc2cc(C#N)c(SCC(=O)N3CCC(C)CC3)nc12`, the cytotoxicity was 2.7% (inactive).

With `COc1ccc(C2CC(c3cc(Br)ccc3F)n3nnnc3N2)cc1` (centres undefined), the cytotoxicity is 1.9% (inactive).

For `O=C(CC(NS(=O)(=O)c1ccc(Cl)cc1)c1ccco1)NCc1cccnc1` (centres undefined), the cytotoxicity is -10.2% (inactive).

For the compound `CCOc1ccc(C(=O)NCc2cccnc2)cc1`, the cytotoxicity is 0.5% (inactive).

For `O=C1CC(c2ccco2)CC(O)=C1C=NCCO` (centres undefined), the cytotoxicity is -9.5% (inactive).

With `O=C(Nc1cc(Cl)ccc1O)c1cc2n(n1)C(C(F)(F)F)CC(c1ccc3c(c1)OCO3)N2` (centres undefined), the cytotoxicity was -19.1% (inactive).

Take `Cn1c(=O)c2[nH]cnc2n(-c2ccccc2)c1=O`: the cytotoxicity was -4.3% (inactive).

As for `Cc1cccc(N2CCN(C(=O)Cc3c(C(=O)O)[nH]c4ccc(Cl)cc34)CC2)c1C`, the cytotoxicity was 57.9% (active).

Consider `Cc1cccc(OCCCc2c(C)n[nH]c2C)c1`, for which the cytotoxicity was 12.8% (inactive).

Regarding `COc1ccccc1-c1nnc2n1N=C(C)CS2`, the cytotoxicity was -13.6% (inactive).

Turning to `Cc1ccc(Cl)cc1NC(=O)CC(O)(C(F)(F)F)C(F)(F)F`, the cytotoxicity is 57.3% (active).

Consider `O=C(c1ccco1)N1CCN(c2ncnc3c2[nH]c2ccc(Br)cc23)CC1`, for which the cytotoxicity is 10% (inactive).

Regarding `O=C(CN1C(=O)c2ccccc2C1=O)Nc1cccnc1`, the cytotoxicity was 10.7% (inactive).

For `CCCCOc1ccc(C(=O)NC)cc1`, the cytotoxicity was -11.7% (inactive).

Regarding `O=S(=O)(Nc1cccnc1)c1ccc2c(c1)OCCO2`, the cytotoxicity is 1.8% (inactive).

In the case of `Cc1ccc(S(=O)(=O)Nc2ccc3c(c2)nc2n3CCN(Cc3ccccc3)C2)cc1`, the cytotoxicity is 6.9% (inactive).

Turning to `Cc1ccc(-c2csc3nnc(SCC(=O)Nc4nsc(-c5ccccc5)n4)n23)cc1`, the cytotoxicity was -0.3% (inactive).

Take `CSc1nnc(Cn2c(=O)sc3ccccc32)n1C`: the cytotoxicity was 6.8% (inactive).

Regarding `CCOc1ccc(-c2cc(C(=O)N3CCN(C)CC3)c3ccccc3n2)cc1`, the cytotoxicity was -12.4% (inactive).

In the case of `COc1ccccc1CNc1ncnc2nc[nH]c12`, the cytotoxicity is 4.5% (inactive).

`O=C(c1c[nH]c2ccccc12)C(O)C(c1ccccc1)N1CCOCC1` (centres undefined): the cytotoxicity was -15.9% (inactive).

For `COc1ccc(C(=O)Nc2nnc(-c3ccccc3)o2)cc1OC`, the cytotoxicity is -0.9% (inactive).

With `CC(C)N(Cc1nc(-c2ccc(Cl)cc2)no1)C(=O)CCCN1C(=O)c2ccccc2C1=O`, the cytotoxicity was 3.9% (inactive).

As to `COc1ccc(-c2[nH]ncc2-c2cnn(-c3ccccc3)c2)c(O)c1`, the cytotoxicity is 2.7% (inactive).

As for `N[C@@H](Cc1ccc(O)c(I)c1)C(=O)O`, the cytotoxicity was -4.9% (inactive).
